Source: PubChem BioAssay (EPA / NIEHS)
Inconclusive results are not listed. Calls of active or inactive are those of the source. How the source made its calls: active means hit-call score of the fitted dose curve at least 0.9, where 1 is the maximum; inconclusive means response in the unintended direction; inactive means score below 0.9.

Experiment: ATG_M_06_TRANS: Attagene TRANS-FACTORIAL HepG2 Assay for M06 Transcription Factor (Internal Marker) (AID 2282983)
Conditions: HepG2 Attagene TRANS M06 internal marker reporter
Protocol: ATG_TRANS is a cell-based, multiplexed-readout assay that uses HepG2, a human liver cell line, with measurements taken at 24 hours after chemical dosing in a 24-well plate.ATG_M_06_TRANS is one of 30 assay component(s) measured or calculated from the ATG_TRANS assay. It is designed to make measurements of mRNA induction, a form of inducible reporter, as detected with fluorescence intensity signals by Reverse transcription polymerase chain reaction (RT-PCR) and Capillary electrophoresis technology.Data from the assay component ATG_M_06_TRANS was analyzed into 1 assay endpoint. This assay endpoint, ATG_M_06_TRANS, was analyzed in the positive analysis fitting direction relative to DMSO as the negative control and baseline of activity. Using a type of inducible reporter, measures of mRNA for gain-of-signal activity can be used to understand the background control at the transcription factor-level as they relate to the gene . Furthermore, this assay endpoint can be referred to as a secondary readout, because this assay has produced multiple assay endpoints where this one serves a background control function. To generalize the intended target to other relatable targets, this assay endpoint is annotated to the background measurement intended target family, where the subfamily is internal marker.
Human liver HepG2 cells are transiently transfected with multiple reporter transcription units (MRTUs) in 6-well plates using FuGene 6 reagent (Roche; 3 ml FuGene/1 mg DNA). The MRTU constructs are regulated by a cis-regulating element (promoter). […] A major difference between the CIS and TRANS system is that in CIS activities of endogenous TFs are measured, whereas the TRANS assay evaluates changes in activities of exogenous, chimeric NR-Gal4 proteins. […] At the end of 24 hour incubation, total RNA was isolated using TriZol reagent (Invitrogen). The isolated RNA is then reverse-transcribed using oligo(dT) primer and Mo-MLV reverse transcriptase (Invitrogen) with DNAse I (Ambion) treatment for 30 min. The one-tenth of the produced cDNA was amplified by PCR using Taq DNA polymerase (Invitrogen) and two reporter sequence-specific primers. The PCR products were fluorescently labeled by primer extension with 6-arboxyfluorescein (6-FAM) 5'-labeled reporter sequence-specific primer (2 min at 95 C, 20 s at 68 C and 10 min at 72 C) and these products were digested with 5U of HpaI (New England Biolabs) for 2h at 37 C. The fragments were purified using Qiaquick PCR columns (Qiagen), analyzed on an ABI 3130xL genetic analyzer (Applied Biosystems) with peak positions identified by using a set of X-rhodamine (ROX)-labeled MapMarker1000 molecular weight standards (BioVentures). The raw capillary electrophoresis data was processed using Attagraph software (Attagene).

Row | Compound | outcome
1 | CCCCCCOC(C)=O | inactive
2 | CC(=O)OCC=C(C)CCC=C(C)CCC=C(C)C | inactive
3 | CCCCCCCCCCCCOCCOS(=O)(=O)O | inactive
4 | OCCCO | inactive
5 | CNC(=C[N+](=O)[O-])NCCSCc1ccc(CN(C)C)o1 | inactive
6 | CCO[Si](CC)(OCC)OCC | inactive
7 | C[C@H](CCC(=O)O)[C@H]1CC[C@H]2[C@@H]3CC[C@@H]4C[C@H](O)CC[C@]4(C)[C@H]3CC[C@]12C | inactive
8 | O=c1cc[nH]cc1 | inactive
9 | CC(CCO)CC(C)(C)C (stereo not given) | inactive
10 | C=C1CC[C@H]2O[C@]2(C)CC[C@@H]2[C@@H]1CC2(C)C | inactive
11 | CCCCC(CC)COCCO (stereo not given) | inactive
12 | CC(C)(O)C(=O)c1ccc(OCCO)cc1 | inactive
13 | CCCCCCCCSCc1cc(C)c(O)c(CSCCCCCCCC)c1 | inactive
14 | CCCCOCCOC(=O)c1ccccc1C(=O)OCCOCCCC | inactive
15 | CC1=CC[C@@H]2C[C@H]1C2(C)C | inactive
16 | CC(C)COC(=O)c1ccccc1O | inactive
17 | C=CCCCCCCCCC(=O)OCC | inactive
18 | CCCCOCCOCCO | inactive
19 | CC(C)(C)C1CCC(O)CC1 (stereo not given) | inactive
20 | CC(O)CNCC(C)O (stereo not given) | inactive

Row | Compound | outcome
21 | CN1CCc2cccc3c2[C@H]1Cc1ccc(O)c(O)c1-3 | inactive
22 | C[C@]12CC[C@@H]3c4ccc(O)cc4CC[C@H]3[C@@H]1CC[C@@H]2O | inactive
23 | CCCCCCCCCOS(=O)(=O)O | inactive
24 | CC(C)C(=O)c1ccccc1 | inactive
25 | COc1ccc2[nH]cc(CCNC(C)=O)c2c1 | inactive
26 | CC(C)(C)c1ccc(S)cc1 | inactive
27 | Cc1ccncc1 | inactive
28 | O=C(c1ccc(OCCN2CCCCC2)cc1)c1c(-c2ccc(O)cc2)sc2cc(O)ccc12 | inactive
29 | CC(C)=CCCC(C)=CC(=O)O | inactive
30 | CCC(C)(C)c1cc(O)c(C(C)(C)CC)cc1O | inactive
31 | CCCCC1CCCCC(=O)O1 (stereo not given) | inactive
32 | CCC(=O)OCC=Cc1ccccc1 | inactive
33 | CCC(C)C1CCCCC1=O (stereo not given) | inactive
34 | NC(=O)NC(N)=O | inactive
35 | CC1(C)[C@H](C=C(Cl)Cl)[C@H]1C(=O)OCc1cccc(Oc2ccccc2)c1 | inactive
36 | ClCCOCCOCCCl | inactive
37 | O=S(=O)(O)CCCN1CCOCC1 | inactive
38 | O=C(O)c1cc2ccccc2cc1O | inactive
39 | CC(C)(CO)CO | inactive
40 | c1ccc(Sc2ccccc2)cc1 | inactive
